Data reported in PMC5540273 (PLoS ONE, 2017).

Tests used:
Details in all cases: concentration: 1 μM, replicates: in singlicate; n = 1
[1] = system: CSF1R-autoinhibited
[2] = system: CSF1R
[3] = system: CSK
[4] = system: CSNK1A1L
[5] = system: CSNK1A1
[6] = system: CSNK1D
[7] = system: CSNK1E
[8] = system: CSNK1G1
[9] = system: CSNK1G2
[10] = system: CSNK1G3
[11] = system: CSNK2A1
[12] = system: CSNK2A2
[13] = system: T1, CTK
T1 construct: gene MATK

[14] = system: DAPK1
[15] = system: DAPK2
[16] = system: DAPK3
[17] = system: T2, DCAMKL1
T2 construct: gene DCLK1

[18] = system: T3, DCAMKL2
T3 construct: gene DCLK2

[19] = system: T4, DCAMKL3
T4 construct: gene DCLK3

[20] = system: DDR1
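Note: KINOMEscan kinase panel screen.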

SMILES	%Inh [1] [%]	%Inh [2] [%]	%Inh [3] [%]	%Inh [4] [%]	%Inh [5] [%]	%Inh [6] [%]	%Inh [7] [%]	%Inh [8] [%]	%Inh [9] [%]	%Inh [10] [%]	%Inh [11] [%]	%Inh [12] [%]	%Inh [13] [%]	%Inh [14] [%]	%Inh [15] [%]	%Inh [16] [%]	%Inh [17] [%]	%Inh [18] [%]	%Inh [19] [%]	%Inh [20] [%]
Cl.O=S(=O)(c1cccc(F)c1)c1ccc(Nc2ncnc3cc(Br)sc23)cc1Cl [GSK306886]	0	8	30	0	0	36	22	0	0	33	0	37	0	8	0	47	6	0	9	2
COc1cc2ncnc(Nc3ccc(OCc4ccccc4Br)c(Cl)c3)c2cc1OC.Cl [GI261590]	10	7	7	0	0	24	24	0	0	27	0	0	0	0	0	17	14	0	21	0
Nc1nccc2scc(-c3ccc4c(c3)CCN4C(=O)Cc3cc(F)ccc3F)c12 [GSK2587663]	0	67	0	1	0	14	62	0	0	10	0	7	0	27	2	7	14	8	11	10
CC(C)(C)OC(=O)NC1CCCN(c2cc(-c3ccc4c(N)n[nH]c4c3)nc(N)n2)C1 (centres unmarked) [GSK2286096]	0	10	0	0	0	5	18	24	0	24	0	5	0	18	0	12	10	0	0	0
COC(=O)c1cccc(NC(=O)NCCNc2ccnc(Nc3ccc(F)cc3)n2)c1 [GSK1379883]	0	14	0	4	0	3	29	0	0	25	0	23	0	0	0	13	88	0	24	0
Nc1nc(-c2ccccn2)c(-c2ccnc3ccccc23)s1 [GW548057]	58	19	3	38	89	83	79	11	0	27	0	17	0	11	13	31	23	11	6	0
Clc1cc(Nc2ncnc3cc[nH]c23)ccc1OCc1ccccn1	0	7	17	1	14	4	4	2	11	0	41	31	56	25	0	0	26	21	6	14
Cc1cc(N2CCC(NS(=O)(=O)c3ccc(F)cc3)CC2)nc(Nc2cccc(C#N)c2)n1.O=C(O)C(F)(F)F [GSK1653537]	0	0	0	35	25	27	52	27	5	15	1	11	0	0	0	2	0	0	0	0
Cl.Cl.c1ccc(-c2cc3ccncc3cc2OC2CCNCC2)cc1 [GSK1122999]	5	49	0	23	16	0	41	14	0	27	0	27	0	93.5	66	98.8	19	0	30	9
Cc1ccc(C)c(NC(=O)NCCNc2ccnc(Nc3ccc(F)cc3)n2)c1 [GSK1379878]	15	7	100	0	11	0	33	0	0	24	5	0	0	0	0	11	19	0	0	1
Fc1ccc(Nc2nccc(-c3c(-c4ccc(Cl)cc4)nn4ncccc34)n2)cc1F [GW829058]	0	14	28	3	32	60	22	0	2	0	0	24	30	1	0	8	25	11	0	87
FC(F)(F)c1cc(Nc2nccc(-c3c(-c4ccc(Cl)cc4)nn4ncccc34)n2)ccc1Cl [GW829351]	0	0	0	0	0	81	79	0	0	0	0	11	14	0	0	12	0	0	0	78
CNc1nccc(-c2c(-c3ccc(F)cc3)ncn2C2CCN(C)CC2)n1 [SB-222903]	0	0	0	38	95.5	94	99.5	0	0	0	0	0	0	0	0	25	19	0	0	65
COc1ccc(Nc2nccc(N3CCC(NC(=O)Nc4ccc5c(c4)OCO5)C3)n2)cc1 (centres unmarked) [GSK1379745]	16	0	0	24	0	83	22	1	2	16	5	0	0	26	14	17	0	14	0	15
Fc1ccc(-c2ncn(CCCNCc3ccccc3)c2-c2ccncc2)cc1	19	4	0	22	90.4	96.6	98.3	5	7	20	22	27	25	23	11	16	0	2	15	18
O=C(CCO)NCCn1ccc2ncnc(Nc3ccc(Oc4cccc(C(F)(F)F)c4)c(Cl)c3)c21	0	0	3	0	0	0	0	0	0	0	0	0	0	11	0	0	39	0	0	0
